# Experimental data as given in PubChem BioAssay AID590 (National Center for Advancing Translational Sciences (NCATS), 2007).
# Screen size: about 59,000 compounds; about 6,500 (11%) were called active. Another 15% or so got no clear call; they are omitted. No stated cut-off is given here; in the data, active means max dye-equivalent concentration above about 10 nM; inconclusive means mostly about 1.1 nM to 9.6 nM; inactive means weaker than that. This excerpt belongs to a sample that is enriched for actives.
# Assay: qHTS Assay for Spectroscopic Profiling in A350 Spectral Region
# Details: Compound autofluorescence, 340/450 nm, Alexa 350 dye-equivalents; active compounds read high
row,Structure (SMILES),max dye-equivalent concentration
1,Cn1c(=O)c2[nH]c(NCC3CCCO3)nc2n(-c2ccccc2)c1=O (stereo not given),11 nM (active)
2,CS(=O)(=O)N1CCC2(CC1)CN(Cc1cc(C(F)(F)F)cc(C(F)(F)F)c1)C2,inactive
3,O=C(COc1cccc(-n2cnnn2)c1)NCCC1=CCCCC1,inactive
4,c1cc(-n2cnnn2)ccc1NC1=NCCC1,inactive
5,O=C(CCOc1ccccc1)NCc1ccccc1,inactive
6,O=C(CSc1nnc(-c2ccc(NS(=O)(=O)c3ccccc3)cc2)o1)NCC1CCCO1 (stereo not given),inactive
7,O=C(NCC12CC3CC(C1)CC(CNC(=O)N1CCCC1)(C3)C2)N1CCCC1,inactive
8,CCOc1nc(OCC)nc(-n2cc(-c3ccccc3)nn2)n1,inactive
9,COC(=O)N1CCC2(CCCN(Cc3ccccc3OC)C2)CC1,inactive
10,CC1(C)CC(CCC(=O)Nc2ccccc2Cl)C(=O)O1 (stereo not given),inactive
11,COC(=O)c1cc(Cl)c(NC(=O)c2ccco2)cc1OC,inactive
12,CNc1cc(-c2c(C)noc2C)ncn1,inactive
13,Cc1nn(Cc2ccccc2)c(Cl)c1C(=O)OC1CCOC1=O (stereo not given),inactive
14,CC(=O)N1CCC(C(=O)Nc2nc(-c3ccccc3)ns2)CC1,1700 nM (active)
15,CC(Sc1nncn1C)C(=O)Nc1ccccc1-c1ccccc1 (stereo not given),inactive
16,CC1Cc2ccccc2N1C(=O)Cn1cnc2ccccc2c1=O (stereo not given),inactive
17,Cc1ccc(C(=O)NC2CCN(C(=O)N3CCOCC3)CC2)cc1,inactive
18,COc1ccc(C(=O)n2nc(-c3ccc(Cl)cc3)nc2N)cc1OC,inactive
19,CC1(C)C/C(=C(/C#N)C(N)=O)CCO1,inactive
20,Cc1ccc(NC(=O)N2CCC(C(=O)NCc3ccc(F)cc3)CC2)cc1,inactive
21,CC1CCCCN1CC(=O)NCc1ccc2c(c1)OCO2 (stereo not given),50 nM (active)
22,CC1(N2CCOCC2)CC2(O)C(=[N+]1[O-])CCc1nonc12 (stereo not given),inactive
23,COCCCn1c(CCC(=O)O)ccc1-c1ccc(F)cc1,1500 nM (active)
24,Cc1cc(C(=O)COC(=O)CCCN2C(=O)c3ccccc3C2=O)c(C)n1C,inactive
25,O=C(O)c1ccc(C(=O)c2ccccc2C(=O)O)cc1C(=O)O,inactive
26,CCOC(=O)c1c(C)[nH]c(C(=O)NCc2ccccc2OC)c1C,inactive
27,O=C(N1CCOCC1)N(Cc1ccccc1)c1ccccn1,inactive
28,Nc1ccc(SCCN2C(=O)c3ccccc3C2=O)cc1,inactive

row,Structure (SMILES),max dye-equivalent concentration
1,CC(=O)N1CCN(CCN=CC2=C(O)CC(C)(C)CC2=O)CC1,inactive
2,C=C(C)COc1ccc(-c2n[nH]c(C)c2-c2ccccc2OC)c(O)c1,inactive
3,CC(C)OCCCNC(=O)C1CC(=O)N(C2CCCCCCC2)C1 (stereo not given),inactive
4,CCOc1cccc(-n2nnnc2-c2ccc(OC)cc2)c1,inactive
5,CCOC(=O)c1cc(-c2nnc(-c3cc(OC)c(OC)c(OC)c3)o2)c(C)nc1C,18 nM (active)
6,N#C/C(=C\c1ccc(O)c(O)c1)C(=O)NCc1ccccc1,inactive
7,COc1ccccc1CCn1c(=O)c(-c2cn(C)c3ccccc23)nc2cncnc21,inactive
8,Fc1ccc2nc(-c3ccccc3)nc(SCc3nnc(-c4ccccc4)o3)c2c1,38 nM (active)
9,CC1(C)Cc2c(C#N)c(SCc3nc4ccccc4[nH]3)nc(N3CCOCC3)c2CO1,23 nM (active)
10,C=CCn1c(N)c(S(=O)(=O)c2cccs2)c2nc3ccccc3nc21,5300 nM (active)
11,O=C(Oc1ccc2c(c1)CCC2)N1CCOCC1,inactive
12,Cc1noc(C)c1CSc1nc2cc(S(=O)(=O)N3CCOCC3)ccc2o1,inactive
13,CCc1nnc(NC(=O)C2CCCN2S(=O)(=O)c2ccccc2)s1 (stereo not given),16 nM (active)
14,CC(Sc1nc2ccccc2c(=O)n1Cc1ccco1)C(=O)c1ccccc1 (stereo not given),inactive
15,Cc1nc2cnc(Nc3ccccc3)nc2n(C[C@H]2CCCO2)c1=O,inactive
16,Cc1cc2ccccc2n2c(SCC(=O)N3CCN(C(=O)c4ccco4)CC3)nnc12,inactive
17,COc1ccc(Br)c2c1C[C@H](C(=O)O)CC2,inactive
18,O=C(Nc1ccccc1F)C1C2C=CC3(O2)C1C(=O)N(c1cccnc1)C3C(=O)NC1CCCCC1 (stereo not given),inactive
19,CCN(CC)C(=O)C1CCC(C)(C(=O)O)C1(C)C (stereo not given),inactive
20,Cn1c(/C(C#N)=C2/CCCCCN2)nc2ccccc21,23 nM (active)
21,CC(C)c1nc2oc3c(N4CCN(C)CC4)ncnc3c2c2c1CCC2,inactive
22,COc1ccc(-c2n[nH]c(C)c2-c2ccc(OC)c(OC)c2)c(O)c1,inactive
23,CCOc1cc(-c2noc(CCC(=O)N3CCOCC3)n2)ccc1OC,inactive
24,C=CCn1c(C)cc(C(=O)CN2C(=O)c3ccccc3C2=O)c1C,inactive
25,N=c1c2c3c(sc2ncn1N)CCCCC3,inactive
26,Cc1cccc(N(CC(O)CN(C)C)S(=O)(=O)c2ccccc2)c1 (stereo not given),inactive
27,N#CC1=C(N)Oc2n[nH]c(CSc3ccccc3)c2C12C(=O)Nc1ccccc12 (stereo not given),inactive
